About 79,000 compounds went through this panel and 15% of them were active in at least one assay; those are over-represented in the sample as a whole. The source made the active and inactive calls. Rule as the data show it: active = growth inhibition above about 70%; inactive = the rest.
Assay: NCI Yeast Anticancer Drug Screen. Data for the rad14 strain (AID 159);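 also: 0% = growth of vehicle-treated control cultures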
Conditions: S. cerevisiae rad14 strain growth inhibition; at 33.0 µM; hits give high values
Summary of the method: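 Compound-treated yeast with a defined DNA-repair lesion; growth inhibition normalised to vehicle-treated cultures.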

SMILES | growth inhibition
CCN(CC)CC[n+]1ccc2c(C)c3[nH]c4ccc(O)cc4c3c(C)c2c1 | 3% (inactive)
O=[n+]1c2ccc(Cl)cc2n([O-])c2ccc(Cl)cc21 | 6% (inactive)
CCOP(=O)(OCC)C(Cc1ccccc1)N=C(c1ccccc1)c1ccccc1 (stereo not drawn) | 73% (active)
CC[C@@]1(O)C(=O)OCc2c1cc1n(c2=O)Cc2cc3c(N)cccc3nc2-1 | -24% (inactive)
COC1C=COC2(C)Oc3c(C)c(O)c4c(c3C2=O)/C(=N/C2CCC(O)OC2C)C=C(NC(=O)/C(C)=C\C(=O)C2CC2C(O)C(C)C(O)C(C)C(OC(C)=O)C1C)C4=O (stereo not drawn) | 16% (inactive)
COc1cc2c(c(OC)c1OC)-c1c(cc3c(c1OC)OCO3)CC(C)C(C)(O)C2OC(=O)c1ccccc1 (stereo not drawn) | -4% (inactive)
O=c1ssc2ncccc12 | 97% (active)
O=C1C2C(C(=O)N1c1ccc(OCc3ccccc3)cc1)C1c3ccccc3C2C2CCCCN21 (stereo not drawn) | 35% (inactive)
COc1ccc(-c2cn(-c3ccc(I)cc3)c3ncnc(N)c23)cc1 | -8% (inactive)
CCOC(=O)C(NC(=O)c1ccccc1)(N1CCN(c2cc3c(cc2F)c(=O)c(C(=O)O)cn3C2CC2)CC1)C(F)(F)F (stereo not drawn) | 3% (inactive)
C/C(=N\O)C1CC2C=C(C#N)C1N(Cc1ccccc1)C2 (stereo not drawn) | 1% (inactive)
CC/C(=C(\c1ccccc1)c1ccc(OCCN(C)C)cc1)c1ccccc1 | 97% (active)
COc1ccccc1N=NC(C(=O)c1ccccc1)C(=O)c1ccccc1 | 98% (active)
CC(O)C(O)C(O)C(/C=N\Nc1ccccc1)=N/Nc1ccccc1 (stereo not drawn) | 21% (inactive)
COc1ccc(/C=C2\SC(=S)N(/C=C/c3nc4ccccc4[nH]c3=O)C2=O)cc1OC | 64% (inactive)
N#CN=Nc1cc(Cl)c(N=NC#N)cc1Cl | 32% (inactive)
Cc1ccc(S(=O)(=O)Oc2cc(Cl)c(Cl)cc2Cl)cc1 | -7% (inactive)
c1ccc2c(c1)Oc1cccc3cccc-2c13 | 36% (inactive)
O=C(c1ccc(Cl)cc1Cl)C(Cl)Cl | 53% (inactive)
CC(C)C1=CCC2C(=C1)CCC1C(C)(C(=O)O)CCCC21C (stereo not drawn) (tested in a mixture with another compound) | 34% (inactive)

SMILES | growth inhibition
COc1cc(/C=C2\CCc3ccccc3C2=O)cc(OC)c1OC | -28% (inactive)
CC(=O)[O][Bi]([c]1ccccc1)[c]1ccccc1 | 95% (active)
S=C(N/N=C/c1ccccn1)Nc1ccc(Cl)cc1 | 27% (inactive)
COc1cc(CC2CC(c3ccc4c(c3)OCO4)OC2=O)cc(OC)c1OC (stereo not drawn) | 4% (inactive)
CNC1C(OC2C(OC3C(O)C(O)C(N=C(N)N)C(O)C3N=C(N)N)OC(C)C2(O)CO)OC(CO)C(O)C1O (stereo not drawn) | 32% (inactive)
NNC(=O)CCc1ccc2ccc3ccccc3c2c1 | -4% (inactive)
Oc1ccc2ccccc2c1C(c1ccc(Cl)cc1)c1c(O)ccc2ccccc12 | -7% (inactive)
CCCCN(CCCC)CCSc1ccc(Cl)cc1 | 12% (inactive)
CCC(C)COC(=O)c1ccc(N=Cc2ccc(C=Nc3ccc(C(=O)OCC(C)CC)cc3)cc2)cc1 (stereo not drawn) | 2% (inactive)
CC1(C)C(=O)OC(n2cc(F)c(=O)[nH]c2=O)C1=O (stereo not drawn) | -15% (inactive)
O=[N+]([O-])CC(SCc1ccccc1)c1ccc2c(c1)OCO2 (stereo not drawn) | 97% (active)
COc1cc2c(cc1[N+](=O)[O-])C(=O)C(Br)(Br)CCC2 | 100% (active)
OCC1OC(OCC(O)C(O)C(O)C(/C=N/Nc2ccccc2)=N/Nc2ccccc2)C(O)C(O)C1O (stereo not drawn) | 9% (inactive)
COc1ccc(N=C2C(=O)Nc3ccc(Br)cc32)cc1 | -28% (inactive)
Cn1c(=O)c2ccccc2c2ccccc21 | 39% (inactive)
CC[n+]1ccc2c(C)c3[nH]c4ccc(O)cc4c3c(C)c2c1 | -20% (inactive)
CC(=O)ON1C(=O)c2cccc3cccc(c23)C1=O | 99% (active)
COc1ccc2ccc3ccccc3c2c1C=O | 14% (inactive)
OC1CCCc2c1cc1ccc3cccc4ccc2c1c34 (stereo not drawn) | 97% (active)

Same assay, conditions: S. cerevisiae rad14 strain growth inhibition; at 100.0 µM; hits give high values

SMILES | growth inhibition
CCN(CC)CC[n+]1ccc2c(C)c3[nH]c4ccc(O)cc4c3c(C)c2c1 | 60% (inactive)
O=[n+]1c2ccc(Cl)cc2n([O-])c2ccc(Cl)cc21 | 10% (inactive)
CCOP(=O)(OCC)C(Cc1ccccc1)N=C(c1ccccc1)c1ccccc1 (stereo not drawn) | 98% (active)
CC[C@@]1(O)C(=O)OCc2c1cc1n(c2=O)Cc2cc3c(N)cccc3nc2-1 | -33% (inactive)
COC1C=COC2(C)Oc3c(C)c(O)c4c(c3C2=O)/C(=N/C2CCC(O)OC2C)C=C(NC(=O)/C(C)=C\C(=O)C2CC2C(O)C(C)C(O)C(C)C(OC(C)=O)C1C)C4=O (stereo not drawn) | 87% (active)
COc1cc2c(c(OC)c1OC)-c1c(cc3c(c1OC)OCO3)CC(C)C(C)(O)C2OC(=O)c1ccccc1 (stereo not drawn) | 33% (inactive)
O=c1ssc2ncccc12 | 99% (active)
O=C1C2C(C(=O)N1c1ccc(OCc3ccccc3)cc1)C1c3ccccc3C2C2CCCCN21 (stereo not drawn) | 97% (active)
COc1ccc(-c2cn(-c3ccc(I)cc3)c3ncnc(N)c23)cc1 | -1% (inactive)
CCOC(=O)C(NC(=O)c1ccccc1)(N1CCN(c2cc3c(cc2F)c(=O)c(C(=O)O)cn3C2CC2)CC1)C(F)(F)F (stereo not drawn) | 2% (inactive)
C/C(=N\O)C1CC2C=C(C#N)C1N(Cc1ccccc1)C2 (stereo not drawn) | 7% (inactive)
CC/C(=C(\c1ccccc1)c1ccc(OCCN(C)C)cc1)c1ccccc1 | 96% (active)
COc1ccccc1N=NC(C(=O)c1ccccc1)C(=O)c1ccccc1 | 97% (active)
CC(O)C(O)C(O)C(/C=N\Nc1ccccc1)=N/Nc1ccccc1 (stereo not drawn) | 99% (active)
COc1ccc(/C=C2\SC(=S)N(/C=C/c3nc4ccccc4[nH]c3=O)C2=O)cc1OC | 90% (active)
N#CN=Nc1cc(Cl)c(N=NC#N)cc1Cl | 85% (active)
Cc1ccc(S(=O)(=O)Oc2cc(Cl)c(Cl)cc2Cl)cc1 | 2% (inactive)
c1ccc2c(c1)Oc1cccc3cccc-2c13 | 39% (inactive)
O=C(c1ccc(Cl)cc1Cl)C(Cl)Cl | 98% (active)
CC(C)C1=CCC2C(=C1)CCC1C(C)(C(=O)O)CCCC21C (stereo not drawn) (tested in a mixture with another compound) | 97% (active)

SMILES | growth inhibition
COc1cc(/C=C2\CCc3ccccc3C2=O)cc(OC)c1OC | 48% (inactive)
CC(=O)[O][Bi]([c]1ccccc1)[c]1ccccc1 | 96% (active)
S=C(N/N=C/c1ccccn1)Nc1ccc(Cl)cc1 | 80% (active)
COc1cc(CC2CC(c3ccc4c(c3)OCO4)OC2=O)cc(OC)c1OC (stereo not drawn) | 12% (inactive)
CNC1C(OC2C(OC3C(O)C(O)C(N=C(N)N)C(O)C3N=C(N)N)OC(C)C2(O)CO)OC(CO)C(O)C1O (stereo not drawn) | -9% (inactive)
NNC(=O)CCc1ccc2ccc3ccccc3c2c1 | 40% (inactive)
Oc1ccc2ccccc2c1C(c1ccc(Cl)cc1)c1c(O)ccc2ccccc12 | 84% (active)
CCCCN(CCCC)CCSc1ccc(Cl)cc1 | 92% (active)
CCC(C)COC(=O)c1ccc(N=Cc2ccc(C=Nc3ccc(C(=O)OCC(C)CC)cc3)cc2)cc1 (stereo not drawn) | 11% (inactive)
CC1(C)C(=O)OC(n2cc(F)c(=O)[nH]c2=O)C1=O (stereo not drawn) | -8% (inactive)
O=[N+]([O-])CC(SCc1ccccc1)c1ccc2c(c1)OCO2 (stereo not drawn) | 97% (active)
COc1cc2c(cc1[N+](=O)[O-])C(=O)C(Br)(Br)CCC2 | 96% (active)
OCC1OC(OCC(O)C(O)C(O)C(/C=N/Nc2ccccc2)=N/Nc2ccccc2)C(O)C(O)C1O (stereo not drawn) | 28% (inactive)
COc1ccc(N=C2C(=O)Nc3ccc(Br)cc32)cc1 | -30% (inactive)
Cn1c(=O)c2ccccc2c2ccccc21 | 63% (inactive)
CC[n+]1ccc2c(C)c3[nH]c4ccc(O)cc4c3c(C)c2c1 | -10% (inactive)
CC(=O)ON1C(=O)c2cccc3cccc(c23)C1=O | 99% (active)
COc1ccc2ccc3ccccc3c2c1C=O | 83% (active)
OC1CCCc2c1cc1ccc3cccc4ccc2c1c34 (stereo not drawn) | 91% (active)

Source: PubChem BioAssay (NCI)
